The values below come from PubChem BioAssay (NCI).

Compounds without any hit were thinned out: in the full panel of roughly 83,000, 20% have a hit.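 Single-dose data. Exposure time 48 hours. Values below 10 considered active.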 Activity calls are given as the source filed them.

This assay deals with 786-0 renal. Kind of assay: NCI-60 one-dose screen, 48 h (100 = growth as untreated, 0 = no growth, -100 = all killed). Conditions: 10 µM unless noted.
As to `Cc1ccc(/C=C/C(=O)c2ccc(F)cc2)s1`, the growth is 76.7% (inactive).
Take `O=C1Nc2ccc(Cl)cc2/C1=C/c1cccs1`: the growth was 108% (inactive).
In the case of `N=C1c2nc3n(c2C(=O)c2nc4n(c21)CCCCC4)CCCCC3` it was 120% (inactive); in that of `O=C(c1ccccc1)c1ccc(Oc2ccc([N+](=O)[O-])cc2[N+](=O)[O-])cc1`, 71.9% (inactive); in that of `CC[C@H]1CN2CCc3cc(OC)c(OC)cc3C2C[C@@H]1CC1NCCc2cc(OC)c(OC)cc21` (some centres undefined), -19.6% (active).
In the case of `O=C(/C=C/c1cccc(O)c1)c1cccc(-n2cc(-c3ccccc3)[nH]c2=O)c1` it was -59.7% (active); in that of `CCOC(=O)Nc1cc(-c2ccc(C)c(NS(C)(=O)=O)c2)nn2c(C)nnc12`, 35.5% (inactive); in that of `C1CCC(C(CC2CCCCN2)C2CCCCC2)CC1` (centres undefined), -86.7% (active).
Consider `C[C@H]1c2cccc(O)c2C(O)=C2C(=O)[C@]3(O)C(O)=C(C(N)=O)C(=O)[C@@H](N(C)C)[C@@H]3[C@@H](O)[C@@H]21`, for which the growth is 50.7% (inactive).
Turning to `COc1ccc(C(=O)COc2cccc(/C=C3\COc4ccc5ccccc5c4C3=O)c2)cc1`, the growth was 83% (inactive).
As to `CN1CCC[C@@H]1CCO[C@](C)(c1ccccc1)c1ccc(Cl)cc1`, the growth is 66.5% (inactive).
The result for `C=CCNC(=O)/C(=C/c1cccc([N+](=O)[O-])c1)NC(=O)c1ccccc1` reads 84.7% (inactive).
Consider `CCc1ccc(-c2nc(SCC(=O)NC3CCCCC3)n[nH]2)cc1`, for which the growth is 73.4% (inactive).
The result for `Cc1cc2ccccn2c1C(=O)c1ccc(C(=O)c2ccccc2)cc1` reads 84.9% (inactive).
